# Among all 5,500 compounds or so, about 2,000 (36%) were called active. About 18% were inconclusive and are not listed. This is one part of the list. Values without a mark were called inactive. No stated cut-off is given here; in the data, active means normalized growth mostly below about 0.91 (no sharp cut-off); inconclusive means no clear call, values can overlap the other calls; inactive means mostly above about 0.92.
# Assay: chemical genetic growth profiling, strain panel (AID 1159580);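 further: tested at 20 µM; growth read once vehicle control cultures reached saturation at 30 °C; 1 = growth at the plate median or of vehicle wells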
# Conditions: growth OD
structure (smiles),measurement,setting,value
CCCOc1ccc2nc(NC(=O)OC)[nH]c2c1,normalized growth,"S. cerevisiae deletion strains, locus YJR075W, strain HOC1, stronger effect = lower value",0.992
same,normalized growth,"S. cerevisiae deletion strains, locus YKL009W, strain mrt4, stronger effect = lower value",0.99
same,normalized growth,"S. cerevisiae deletion strains, locus YKL068W, stronger effect = lower value",0.995
same,normalized growth,"S. cerevisiae deletion strains, locus YKL085W, strain MDH1 (second series), stronger effect = lower value",0.995
same,normalized growth,"S. cerevisiae deletion strains, locus YKL085W, strain MDH1, stronger effect = lower value",0.995
same,normalized growth,"S. cerevisiae deletion strains, locus YKL160W, strain elf1, stronger effect = lower value",1.02
same,normalized growth,"S. cerevisiae deletion strains, locus YKL190W, strain CNB1, stronger effect = lower value",1.02
same,normalized growth,"S. cerevisiae deletion strains, locus YKR001C, strain vps1, stronger effect = lower value",0.96
same,normalized growth,"S. cerevisiae deletion strains, locus YKR026C, strain gcn3, stronger effect = lower value",1.02
same,normalized growth,"S. cerevisiae deletion strains, locus YKR091W, strain srl3, stronger effect = lower value",1.01
same,normalized growth,"S. cerevisiae deletion strains, locus YLL001W, strain dnm1, stronger effect = lower value",1.01
same,normalized growth,"S. cerevisiae deletion strains, locus YLL026W, stronger effect = lower value",1.01
same,normalized growth,"S. cerevisiae deletion strains, locus YLL041C, strain sdh2, stronger effect = lower value",1.01
same,normalized growth,"S. cerevisiae deletion strains, locus YLR027C, strain aat2, stronger effect = lower value",1.01
same,normalized growth,"S. cerevisiae deletion strains, locus YLR039C, strain RIC1, stronger effect = lower value",0.833
same,normalized growth,"S. cerevisiae deletion strains, locus YLR058C, strain SHM2, stronger effect = lower value",0.99
same,normalized growth,"S. cerevisiae deletion strains, locus YLR102C, strain apc9, stronger effect = lower value",0.981
same,normalized growth,"S. cerevisiae deletion strains, locus YLR113W, strain HOG1, stronger effect = lower value",1.03
same,normalized growth,"S. cerevisiae deletion strains, locus YLR221C, strain rsa3, stronger effect = lower value",1.01
same,normalized growth,"S. cerevisiae deletion strains, locus YLR258W, strain gsy2, stronger effect = lower value",1.01
same,normalized growth,"S. cerevisiae deletion strains, locus YLR262C, strain YPT6 (second series), stronger effect = lower value",0.955
same,normalized growth,"S. cerevisiae deletion strains, locus YLR262C, strain YPT6, stronger effect = lower value",0.849
same,normalized growth,"S. cerevisiae deletion strains, locus YLR268W, strain sec22, stronger effect = lower value",0.971
same,normalized growth,"S. cerevisiae deletion strains, locus YLR320W, strain mms22, stronger effect = lower value",1.04
same,normalized growth,"S. cerevisiae deletion strains, locus YLR330W, strain CHS5, stronger effect = lower value",0.989
same,normalized growth,"S. cerevisiae deletion strains, locus YLR342W, strain FKS1 (second series), stronger effect = lower value",0.973
same,normalized growth,"S. cerevisiae deletion strains, locus YLR342W, strain FKS1, stronger effect = lower value",1.03
same,normalized growth,"S. cerevisiae deletion strains, locus YLR357W, strain rsc2, stronger effect = lower value",1.02
same,normalized growth,"S. cerevisiae deletion strains, locus YLR370C, strain arc18, stronger effect = lower value",1.02
same,normalized growth,"S. cerevisiae deletion strains, locus YLR371W, strain rom2, stronger effect = lower value",0.983
same,normalized growth,"S. cerevisiae deletion strains, locus YLR384C, strain iki3, stronger effect = lower value",1.01
same,normalized growth,"S. cerevisiae deletion strains, locus YLR418C, strain cdc73, stronger effect = lower value",0.878
same,normalized growth,"S. cerevisiae deletion strains, locus YML016C, strain PPZ1, stronger effect = lower value",0.983
same,normalized growth,"S. cerevisiae deletion strains, locus YML032C, strain rad52, stronger effect = lower value",0.982
same,normalized growth,"S. cerevisiae deletion strains, locus YML120C, strain ndi1, stronger effect = lower value",1.02
same,normalized growth,"S. cerevisiae deletion strains, locus YML124C, strain tub3, stronger effect = lower value",0.88 (active)
same,normalized growth,"S. cerevisiae deletion strains, locus YMR058W, strain fet3, stronger effect = lower value",1.01
same,normalized growth,"S. cerevisiae deletion strains, locus YMR078C, strain ctf18, stronger effect = lower value",0.979
same,normalized growth,"S. cerevisiae deletion strains, locus YMR125W, strain sto1, stronger effect = lower value",1.02
same,normalized growth,"S. cerevisiae deletion strains, locus YMR129W, stronger effect = lower value",1.02
same,normalized growth,"S. cerevisiae deletion strains, locus YMR205C, strain PFK2, stronger effect = lower value",1.03
same,normalized growth,"S. cerevisiae deletion strains, locus YMR223W, strain ubp8, stronger effect = lower value",0.96
same,normalized growth,"S. cerevisiae deletion strains, locus YMR231W, strain pep5, stronger effect = lower value",1.01
same,normalized growth,"S. cerevisiae deletion strains, locus YMR263W, strain SAP30, stronger effect = lower value",0.989
same,normalized growth,"S. cerevisiae deletion strains, locus YMR307W, strain GAS1, stronger effect = lower value",0.844
same,normalized growth,"S. cerevisiae deletion strains, locus YNL067W, strain RPL9B, stronger effect = lower value",1.01
same,normalized growth,"S. cerevisiae deletion strains, locus YNL071W, strain lat1, stronger effect = lower value",1.02
same,normalized growth,"S. cerevisiae deletion strains, locus YNL128W, strain TEP1, stronger effect = lower value",0.975
same,normalized growth,"S. cerevisiae deletion strains, locus YNL153C, strain GIM3, stronger effect = lower value",0.438 (active)
same,normalized growth,"S. cerevisiae deletion strains, locus YNL183C, strain NPR1, stronger effect = lower value",1.01
same,normalized growth,"S. cerevisiae deletion strains, locus YNL209W, strain ssb2, stronger effect = lower value",1.02
same,normalized growth,"S. cerevisiae deletion strains, locus YNL233W, strain BNI4, stronger effect = lower value",1.01
same,normalized growth,"S. cerevisiae deletion strains, locus YNL248C, strain rpa49, stronger effect = lower value",1.02
same,normalized growth,"S. cerevisiae deletion strains, locus YNL250W, strain rad50, stronger effect = lower value",0.98
same,normalized growth,"S. cerevisiae deletion strains, locus YNL271C, strain bni1, stronger effect = lower value",0.986
same,normalized growth,"S. cerevisiae deletion strains, locus YNL298W, strain CLA4, stronger effect = lower value",0.965
same,normalized growth,"S. cerevisiae deletion strains, locus YNL307C, strain MCK1, stronger effect = lower value",0.972
same,normalized growth,"S. cerevisiae deletion strains, locus YNL322C, strain KRE1 (second series), stronger effect = lower value",1
same,normalized growth,"S. cerevisiae deletion strains, locus YNL322C, strain KRE1, stronger effect = lower value",1
same,normalized growth,"S. cerevisiae deletion strains, locus YNR049C, strain mso1, stronger effect = lower value",1.01
same,normalized growth,"S. cerevisiae deletion strains, locus YNR052C, strain pop2, stronger effect = lower value",0.977
same,normalized growth,"S. cerevisiae deletion strains, locus YOL006C, strain TOP1, stronger effect = lower value",0.983
same,normalized growth,"S. cerevisiae deletion strains, locus YOL012C, strain htz1",0.822
same,normalized growth,"S. cerevisiae deletion strains, locus YOL147C, strain pex11, stronger effect = lower value",0.975
same,normalized growth,"S. cerevisiae deletion strains, locus YOR001W, strain rrp6, stronger effect = lower value",1.02
same,normalized growth,"S. cerevisiae deletion strains, locus YOR061W, strain CKA2, stronger effect = lower value",0.992
same,normalized growth,"S. cerevisiae deletion strains, locus YOR069W, strain VPS5, stronger effect = lower value",0.993
same,normalized growth,"S. cerevisiae deletion strains, locus YOR070C, strain gyp1, stronger effect = lower value",1.01
same,normalized growth,"S. cerevisiae deletion strains, locus YOR080W, strain dia2, stronger effect = lower value",1.02
same,normalized growth,"S. cerevisiae deletion strains, locus YOR083W, strain WHI5, stronger effect = lower value",1.02
same,normalized growth,"S. cerevisiae deletion strains, locus YOR106W, strain vam3, stronger effect = lower value",0.999
same,normalized growth,"S. cerevisiae deletion strains, locus YOR136W, strain idh2, stronger effect = lower value",0.995
same,normalized growth,"S. cerevisiae deletion strains, locus YOR144C, strain elg1, stronger effect = lower value",0.988
same,normalized growth,"S. cerevisiae deletion strains, locus YOR184W, strain ser1, stronger effect = lower value",0.957
same,normalized growth,"S. cerevisiae deletion strains, locus YOR231W, strain MKK1, stronger effect = lower value",1.07
same,normalized growth,"S. cerevisiae deletion strains, locus YOR265W, strain rbl2, stronger effect = lower value",1.01
same,normalized growth,"S. cerevisiae deletion strains, locus YOR270C, strain vph1, stronger effect = lower value",1.02
same,normalized growth,"S. cerevisiae deletion strains, locus YOR290C, strain snf2, stronger effect = lower value",1.01
same,normalized growth,"S. cerevisiae deletion strains, locus YOR316C, strain cot1, stronger effect = lower value",0.983
same,normalized growth,"S. cerevisiae deletion strains, locus YPL051W, strain arl3, stronger effect = lower value",1.01
same,normalized growth,"S. cerevisiae deletion strains, locus YPL078C, strain atp4, stronger effect = lower value",1.02
same,normalized growth,"S. cerevisiae deletion strains, locus YPL106C, strain sse1, stronger effect = lower value",1.02
same,normalized growth,"S. cerevisiae deletion strains, locus YPL240C, strain hsp82, stronger effect = lower value",1.01
same,normalized growth,"S. cerevisiae deletion strains, locus YPL241C, strain CIN2, stronger effect = lower value",0.606 (active)
same,normalized growth,"S. cerevisiae deletion strains, locus YPL256C, strain CLN2, stronger effect = lower value",1.02
same,normalized growth,"S. cerevisiae deletion strains, locus YPR119W, strain clb2, stronger effect = lower value",0.987
same,normalized growth,"S. cerevisiae deletion strains, locus YPR141C, strain kar3, stronger effect = lower value",0.993
same,normalized growth,"S. cerevisiae deletion strains, locus YPR163C, strain tif3, stronger effect = lower value",0.982
same,normalized growth,"S. cerevisiae deletion strains, locus YPR167C, strain met16, stronger effect = lower value",0.977
same,normalized growth,"S. cerevisiae deletion strains, strain wtn01, stronger effect = lower value",0.967
same,normalized growth,"S. cerevisiae strains, strain wild type, stronger effect = lower value",0.995

# Source: PubChem BioAssay AID1159580 (chemical genetic matrix, 2015)
